Test results from ChEMBL document CHEMBL1961873, “Compounds: GSK PKIS; Assays: Nanosyn kinase panel” (2012).

How the values were obtained:
[1] = target: T1, Ephrin type-B receptor 2 (Homo sapiens) (UniProt P29323); settings: at 1 µM
T1 sequence (whole entry): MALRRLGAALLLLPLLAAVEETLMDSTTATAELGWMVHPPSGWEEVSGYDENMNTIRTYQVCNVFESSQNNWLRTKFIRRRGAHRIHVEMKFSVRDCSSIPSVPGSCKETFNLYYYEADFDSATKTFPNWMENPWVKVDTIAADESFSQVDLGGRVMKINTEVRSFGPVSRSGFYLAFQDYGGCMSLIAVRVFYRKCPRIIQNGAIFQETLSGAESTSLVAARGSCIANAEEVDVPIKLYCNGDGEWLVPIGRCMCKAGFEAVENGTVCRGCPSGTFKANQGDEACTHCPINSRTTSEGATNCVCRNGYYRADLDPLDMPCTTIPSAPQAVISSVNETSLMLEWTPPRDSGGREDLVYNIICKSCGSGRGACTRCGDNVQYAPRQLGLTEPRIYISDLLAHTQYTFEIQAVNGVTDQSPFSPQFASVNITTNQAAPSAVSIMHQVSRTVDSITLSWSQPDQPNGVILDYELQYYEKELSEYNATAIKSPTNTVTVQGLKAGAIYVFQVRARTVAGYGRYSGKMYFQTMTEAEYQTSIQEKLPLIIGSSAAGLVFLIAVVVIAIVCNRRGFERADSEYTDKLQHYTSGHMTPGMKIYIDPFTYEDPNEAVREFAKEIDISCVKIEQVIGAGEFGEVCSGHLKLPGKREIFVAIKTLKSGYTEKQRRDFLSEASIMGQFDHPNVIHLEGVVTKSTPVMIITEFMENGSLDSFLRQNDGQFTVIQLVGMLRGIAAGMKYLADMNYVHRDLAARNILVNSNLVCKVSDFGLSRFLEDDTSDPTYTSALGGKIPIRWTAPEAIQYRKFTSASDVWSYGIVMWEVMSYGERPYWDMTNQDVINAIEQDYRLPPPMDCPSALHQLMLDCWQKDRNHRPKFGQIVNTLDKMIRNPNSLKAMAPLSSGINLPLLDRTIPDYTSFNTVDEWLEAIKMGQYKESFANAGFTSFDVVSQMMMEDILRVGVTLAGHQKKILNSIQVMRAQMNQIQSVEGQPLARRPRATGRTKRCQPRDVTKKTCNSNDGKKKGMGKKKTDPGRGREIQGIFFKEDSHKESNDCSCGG

[2] = target: T2, Ephrin type-B receptor 3 (Homo sapiens) (UniProt P54753); settings: at 0.1 µM
T2 sequence (whole entry): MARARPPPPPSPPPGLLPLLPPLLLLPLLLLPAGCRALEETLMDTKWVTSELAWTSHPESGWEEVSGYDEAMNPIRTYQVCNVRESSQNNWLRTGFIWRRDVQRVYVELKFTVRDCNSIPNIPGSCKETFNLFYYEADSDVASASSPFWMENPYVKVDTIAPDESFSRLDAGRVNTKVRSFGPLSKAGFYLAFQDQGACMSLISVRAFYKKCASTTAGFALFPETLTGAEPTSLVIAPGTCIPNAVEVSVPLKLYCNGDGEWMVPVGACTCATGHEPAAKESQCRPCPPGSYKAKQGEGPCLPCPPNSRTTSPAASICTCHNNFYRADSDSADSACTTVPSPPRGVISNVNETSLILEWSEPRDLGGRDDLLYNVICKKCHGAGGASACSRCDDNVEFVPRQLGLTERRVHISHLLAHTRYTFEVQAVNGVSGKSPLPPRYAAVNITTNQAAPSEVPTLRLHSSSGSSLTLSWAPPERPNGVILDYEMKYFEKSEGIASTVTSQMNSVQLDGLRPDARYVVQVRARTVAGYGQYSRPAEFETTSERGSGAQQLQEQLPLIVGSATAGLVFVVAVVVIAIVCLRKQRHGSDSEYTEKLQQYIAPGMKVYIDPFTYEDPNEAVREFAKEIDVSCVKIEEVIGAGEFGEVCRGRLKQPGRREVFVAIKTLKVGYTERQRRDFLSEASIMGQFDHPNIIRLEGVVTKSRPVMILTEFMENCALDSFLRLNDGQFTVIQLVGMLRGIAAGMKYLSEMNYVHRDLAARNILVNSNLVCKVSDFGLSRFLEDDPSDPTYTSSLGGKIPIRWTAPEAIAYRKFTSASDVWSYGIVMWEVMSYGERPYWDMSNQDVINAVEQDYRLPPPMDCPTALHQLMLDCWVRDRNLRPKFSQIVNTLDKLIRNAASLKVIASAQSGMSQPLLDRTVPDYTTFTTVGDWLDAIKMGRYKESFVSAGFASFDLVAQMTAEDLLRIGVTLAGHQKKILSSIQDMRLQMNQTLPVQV

[3] = target: T2, Ephrin type-B receptor 3 (Homo sapiens); settings: at 1 µM
[4] = target: T3, Ephrin type-B receptor 4 (Homo sapiens) (UniProt P54760); settings: at 0.1 µM
T3 sequence (whole entry): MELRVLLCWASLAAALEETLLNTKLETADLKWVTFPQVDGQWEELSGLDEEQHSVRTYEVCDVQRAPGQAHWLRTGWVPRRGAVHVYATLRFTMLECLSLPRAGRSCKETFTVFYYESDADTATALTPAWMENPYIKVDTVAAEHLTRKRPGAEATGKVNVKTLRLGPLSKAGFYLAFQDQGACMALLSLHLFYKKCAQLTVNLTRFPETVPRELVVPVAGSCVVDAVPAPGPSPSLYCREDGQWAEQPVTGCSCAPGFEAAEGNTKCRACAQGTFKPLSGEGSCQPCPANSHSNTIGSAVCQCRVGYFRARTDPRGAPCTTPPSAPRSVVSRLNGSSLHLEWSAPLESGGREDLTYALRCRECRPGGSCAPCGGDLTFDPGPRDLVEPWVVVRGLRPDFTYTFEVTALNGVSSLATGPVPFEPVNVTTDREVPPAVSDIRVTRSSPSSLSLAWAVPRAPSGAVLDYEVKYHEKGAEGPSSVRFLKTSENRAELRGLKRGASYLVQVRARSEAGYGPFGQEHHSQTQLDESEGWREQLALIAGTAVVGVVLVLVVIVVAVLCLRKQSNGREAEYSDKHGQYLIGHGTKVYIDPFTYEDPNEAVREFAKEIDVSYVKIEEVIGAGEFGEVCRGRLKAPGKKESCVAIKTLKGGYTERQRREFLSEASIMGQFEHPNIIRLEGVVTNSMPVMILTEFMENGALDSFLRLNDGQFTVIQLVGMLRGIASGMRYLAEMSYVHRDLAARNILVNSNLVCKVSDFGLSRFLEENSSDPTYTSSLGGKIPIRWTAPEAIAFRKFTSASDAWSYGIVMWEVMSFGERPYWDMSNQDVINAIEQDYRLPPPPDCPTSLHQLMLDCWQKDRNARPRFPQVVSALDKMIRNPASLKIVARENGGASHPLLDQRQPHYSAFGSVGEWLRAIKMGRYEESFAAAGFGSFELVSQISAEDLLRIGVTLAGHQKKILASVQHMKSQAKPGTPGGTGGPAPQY

[5] = target: T3, Ephrin type-B receptor 4 (Homo sapiens); settings: at 1 µM
[6] = target: Receptor tyrosine-protein kinase erbB-2 (Homo sapiens) (UniProt P04626); settings: at 0.1 µM
Chain of Receptor tyrosine-protein kinase erbB-2 (Homo sapiens) (P04626 whole entry): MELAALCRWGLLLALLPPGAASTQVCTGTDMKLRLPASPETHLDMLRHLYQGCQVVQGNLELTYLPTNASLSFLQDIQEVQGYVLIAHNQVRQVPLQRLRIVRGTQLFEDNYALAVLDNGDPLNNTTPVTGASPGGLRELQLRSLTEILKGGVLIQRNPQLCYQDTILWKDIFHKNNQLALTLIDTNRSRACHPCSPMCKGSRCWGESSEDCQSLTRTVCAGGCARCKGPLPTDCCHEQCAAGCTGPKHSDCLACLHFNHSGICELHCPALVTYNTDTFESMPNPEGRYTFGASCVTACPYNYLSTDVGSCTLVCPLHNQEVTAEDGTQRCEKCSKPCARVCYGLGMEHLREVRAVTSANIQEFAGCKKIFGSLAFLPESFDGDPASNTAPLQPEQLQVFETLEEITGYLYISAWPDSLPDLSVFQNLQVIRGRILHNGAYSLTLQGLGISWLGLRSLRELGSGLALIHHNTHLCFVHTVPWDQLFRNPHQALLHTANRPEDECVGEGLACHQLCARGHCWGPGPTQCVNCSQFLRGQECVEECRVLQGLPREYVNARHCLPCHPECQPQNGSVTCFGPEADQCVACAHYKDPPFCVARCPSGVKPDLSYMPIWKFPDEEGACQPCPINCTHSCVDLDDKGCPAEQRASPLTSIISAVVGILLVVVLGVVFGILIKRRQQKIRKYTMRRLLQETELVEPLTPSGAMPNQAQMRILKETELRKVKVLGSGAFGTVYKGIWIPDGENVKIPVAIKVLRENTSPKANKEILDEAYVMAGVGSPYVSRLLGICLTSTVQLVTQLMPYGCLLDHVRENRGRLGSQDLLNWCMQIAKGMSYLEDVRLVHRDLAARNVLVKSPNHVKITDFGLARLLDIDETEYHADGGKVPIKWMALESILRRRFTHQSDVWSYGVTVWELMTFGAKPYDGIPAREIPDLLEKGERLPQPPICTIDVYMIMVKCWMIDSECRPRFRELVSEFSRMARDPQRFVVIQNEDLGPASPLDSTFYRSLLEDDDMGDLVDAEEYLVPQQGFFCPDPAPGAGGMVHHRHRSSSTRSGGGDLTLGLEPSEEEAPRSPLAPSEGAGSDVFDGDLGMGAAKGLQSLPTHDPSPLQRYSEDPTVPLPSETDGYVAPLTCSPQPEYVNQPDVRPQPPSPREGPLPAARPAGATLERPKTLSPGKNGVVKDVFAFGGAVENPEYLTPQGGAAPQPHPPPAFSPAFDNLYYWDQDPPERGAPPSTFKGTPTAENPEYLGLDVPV

[7] = target: Receptor tyrosine-protein kinase erbB-2 (Homo sapiens) (UniProt P04626); settings: at 1 µM
[8] = target: Receptor tyrosine-protein kinase erbB-4 (Homo sapiens) (UniProt Q15303); settings: at 0.1 µM
Chain of Receptor tyrosine-protein kinase erbB-4 (Homo sapiens) (Q15303 whole entry): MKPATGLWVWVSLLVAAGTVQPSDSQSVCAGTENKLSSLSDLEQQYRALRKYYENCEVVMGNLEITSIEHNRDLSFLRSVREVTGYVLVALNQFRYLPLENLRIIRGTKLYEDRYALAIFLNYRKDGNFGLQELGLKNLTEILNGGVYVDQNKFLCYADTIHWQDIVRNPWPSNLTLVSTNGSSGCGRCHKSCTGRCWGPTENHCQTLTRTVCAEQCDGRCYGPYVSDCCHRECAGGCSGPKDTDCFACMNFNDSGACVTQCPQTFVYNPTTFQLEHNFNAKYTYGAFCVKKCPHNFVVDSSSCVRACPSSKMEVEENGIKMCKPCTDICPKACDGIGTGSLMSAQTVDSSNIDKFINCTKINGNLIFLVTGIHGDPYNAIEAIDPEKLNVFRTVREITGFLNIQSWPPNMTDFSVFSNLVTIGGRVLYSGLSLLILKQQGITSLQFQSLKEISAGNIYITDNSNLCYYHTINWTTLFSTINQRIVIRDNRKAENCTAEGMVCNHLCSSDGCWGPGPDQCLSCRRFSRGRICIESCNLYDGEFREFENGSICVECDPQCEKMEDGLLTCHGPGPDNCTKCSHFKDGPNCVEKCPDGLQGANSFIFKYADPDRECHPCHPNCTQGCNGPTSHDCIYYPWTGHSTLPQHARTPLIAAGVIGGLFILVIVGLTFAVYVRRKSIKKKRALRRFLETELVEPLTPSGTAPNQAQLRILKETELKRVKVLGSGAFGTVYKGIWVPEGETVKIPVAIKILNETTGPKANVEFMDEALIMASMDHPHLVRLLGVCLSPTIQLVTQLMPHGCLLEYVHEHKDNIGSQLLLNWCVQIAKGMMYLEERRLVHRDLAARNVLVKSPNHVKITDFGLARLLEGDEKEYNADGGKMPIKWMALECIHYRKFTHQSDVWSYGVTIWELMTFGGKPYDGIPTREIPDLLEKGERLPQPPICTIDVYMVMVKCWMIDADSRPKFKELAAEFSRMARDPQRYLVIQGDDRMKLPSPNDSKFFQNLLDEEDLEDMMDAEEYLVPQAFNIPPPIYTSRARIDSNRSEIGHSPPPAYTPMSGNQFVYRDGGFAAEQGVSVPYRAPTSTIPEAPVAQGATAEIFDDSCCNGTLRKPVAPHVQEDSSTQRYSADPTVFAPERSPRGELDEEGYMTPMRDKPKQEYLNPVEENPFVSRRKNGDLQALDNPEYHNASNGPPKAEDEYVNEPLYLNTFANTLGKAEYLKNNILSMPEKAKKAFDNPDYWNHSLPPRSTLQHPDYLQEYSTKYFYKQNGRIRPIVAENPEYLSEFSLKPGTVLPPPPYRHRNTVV

[9] = target: Receptor tyrosine-protein kinase erbB-4 (Homo sapiens) (UniProt Q15303); settings: at 1 µM
[10] = target: Tyrosine-protein kinase Fer (Homo sapiens) (UniProt P16591); settings: at 0.1 µM
[11] = target: Tyrosine-protein kinase Fer (Homo sapiens) (UniProt P16591); settings: at 1 µM
[12] = target: Tyrosine-protein kinase Fes/Fps (Homo sapiens) (UniProt P07332); settings: at 0.1 µM
[13] = target: Tyrosine-protein kinase Fes/Fps (Homo sapiens) (UniProt P07332); settings: at 1 µM
[14] = target: Fibroblast growth factor receptor 1 (Homo sapiens) (UniProt P11362); settings: at 0.1 µM
[15] = target: Fibroblast growth factor receptor 1 (Homo sapiens) (UniProt P11362); settings: at 1 µM
[16] = target: Fibroblast growth factor receptor 2 (Homo sapiens) (UniProt P21802); settings: at 0.1 µM
Chain of Fibroblast growth factor receptor 2 (Homo sapiens) (P21802 22-821 limits assumed): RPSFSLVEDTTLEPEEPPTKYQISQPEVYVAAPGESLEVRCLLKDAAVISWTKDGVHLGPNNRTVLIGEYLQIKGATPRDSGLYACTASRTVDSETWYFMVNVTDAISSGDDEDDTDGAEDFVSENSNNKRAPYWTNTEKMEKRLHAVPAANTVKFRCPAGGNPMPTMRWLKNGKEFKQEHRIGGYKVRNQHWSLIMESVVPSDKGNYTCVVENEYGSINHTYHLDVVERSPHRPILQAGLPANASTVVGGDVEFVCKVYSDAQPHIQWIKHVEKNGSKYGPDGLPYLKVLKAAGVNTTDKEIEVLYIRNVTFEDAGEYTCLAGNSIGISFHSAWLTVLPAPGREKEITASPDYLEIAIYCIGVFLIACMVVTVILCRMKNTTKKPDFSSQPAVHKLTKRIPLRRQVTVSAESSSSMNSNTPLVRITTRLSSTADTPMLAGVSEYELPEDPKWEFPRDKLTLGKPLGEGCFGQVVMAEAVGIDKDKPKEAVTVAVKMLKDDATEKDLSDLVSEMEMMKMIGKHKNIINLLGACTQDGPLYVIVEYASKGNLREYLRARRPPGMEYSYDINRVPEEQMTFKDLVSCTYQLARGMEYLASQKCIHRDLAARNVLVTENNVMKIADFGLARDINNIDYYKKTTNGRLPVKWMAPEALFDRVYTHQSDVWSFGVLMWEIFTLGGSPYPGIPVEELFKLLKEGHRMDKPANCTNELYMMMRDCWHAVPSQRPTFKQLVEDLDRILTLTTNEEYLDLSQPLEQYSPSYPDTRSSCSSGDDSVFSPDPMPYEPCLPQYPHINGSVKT

[17] = target: Fibroblast growth factor receptor 2 (Homo sapiens) (UniProt P21802); settings: at 1 µM
[18] = target: Fibroblast growth factor receptor 3 (Homo sapiens) (UniProt P22607); settings: at 0.1 µM
Chain of Fibroblast growth factor receptor 3 (Homo sapiens) (P22607 23-806 limits assumed): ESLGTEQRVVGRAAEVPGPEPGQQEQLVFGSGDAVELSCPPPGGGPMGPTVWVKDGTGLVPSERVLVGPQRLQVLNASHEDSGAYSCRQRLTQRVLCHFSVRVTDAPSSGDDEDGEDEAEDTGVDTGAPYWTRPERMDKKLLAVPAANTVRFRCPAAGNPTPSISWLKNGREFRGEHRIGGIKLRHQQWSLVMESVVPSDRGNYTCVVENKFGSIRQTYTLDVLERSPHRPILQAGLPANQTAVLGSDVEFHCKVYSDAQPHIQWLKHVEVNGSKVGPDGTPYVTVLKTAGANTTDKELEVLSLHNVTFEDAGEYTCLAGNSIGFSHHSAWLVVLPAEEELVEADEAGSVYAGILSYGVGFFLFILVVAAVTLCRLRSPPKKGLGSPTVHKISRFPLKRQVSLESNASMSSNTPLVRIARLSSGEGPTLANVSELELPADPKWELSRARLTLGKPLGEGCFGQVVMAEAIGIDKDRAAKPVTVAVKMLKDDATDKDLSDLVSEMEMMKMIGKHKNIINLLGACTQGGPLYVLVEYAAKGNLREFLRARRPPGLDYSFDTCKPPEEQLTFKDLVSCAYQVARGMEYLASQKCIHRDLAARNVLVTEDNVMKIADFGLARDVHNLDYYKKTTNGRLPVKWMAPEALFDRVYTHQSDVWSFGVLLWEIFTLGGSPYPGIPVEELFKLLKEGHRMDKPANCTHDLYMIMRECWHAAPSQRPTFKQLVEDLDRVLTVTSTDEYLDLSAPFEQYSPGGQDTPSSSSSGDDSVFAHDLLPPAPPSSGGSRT

[19] = target: Fibroblast growth factor receptor 3 (Homo sapiens) (UniProt P22607); settings: at 1 µM
[20] = target: Fibroblast growth factor receptor 4 (Homo sapiens) (UniProt P22455); settings: at 0.1 µM;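 further: values are mean percent inhibition of FGFR4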
Chain of Fibroblast growth factor receptor 4 (Homo sapiens) (P22455 22-802 limits assumed): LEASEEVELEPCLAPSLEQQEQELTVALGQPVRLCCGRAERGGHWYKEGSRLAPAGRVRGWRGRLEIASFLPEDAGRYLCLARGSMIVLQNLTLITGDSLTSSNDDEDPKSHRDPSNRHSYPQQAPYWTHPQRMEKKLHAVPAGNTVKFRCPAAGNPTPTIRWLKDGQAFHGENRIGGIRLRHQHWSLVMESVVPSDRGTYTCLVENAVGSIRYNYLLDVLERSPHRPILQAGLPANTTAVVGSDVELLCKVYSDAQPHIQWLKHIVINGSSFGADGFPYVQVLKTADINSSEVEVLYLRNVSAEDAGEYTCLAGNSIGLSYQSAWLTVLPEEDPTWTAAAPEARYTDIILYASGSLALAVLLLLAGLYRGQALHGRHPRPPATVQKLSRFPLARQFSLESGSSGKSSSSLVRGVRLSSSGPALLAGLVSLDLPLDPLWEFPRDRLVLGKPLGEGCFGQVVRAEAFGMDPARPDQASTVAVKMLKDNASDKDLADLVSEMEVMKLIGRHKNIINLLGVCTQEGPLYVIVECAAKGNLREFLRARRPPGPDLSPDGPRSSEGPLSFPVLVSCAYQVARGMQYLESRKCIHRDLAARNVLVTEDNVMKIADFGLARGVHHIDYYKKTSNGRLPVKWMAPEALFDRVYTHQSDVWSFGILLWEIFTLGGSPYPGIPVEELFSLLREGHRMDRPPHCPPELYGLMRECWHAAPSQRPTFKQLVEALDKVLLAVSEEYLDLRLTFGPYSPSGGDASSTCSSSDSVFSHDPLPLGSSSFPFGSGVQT

Row | SMILES | inhibition [1] | inhibition [2] | inhibition [3] | inhibition [4] | inhibition [5] | inhibition [6] | inhibition [7] | inhibition [8] | inhibition [9] | inhibition [10] | inhibition [11] | inhibition [12] | inhibition [13] | inhibition [14] | inhibition [15] | inhibition [16] | inhibition [17] | inhibition [18] | inhibition [19] | inhibition [20]
1 | COc1cccc(-n2cnc3c(N/N=C/c4ccncc4)ncnc32)c1 | 16.2% | -8.69% | -4.51% | -2.1% | 0.65% | 0.94% | 7.49% | -3.73% | 2.45% | 4.18% | 4.82% | -0.04% | -1.27% | -7.19% | -2.61% | -3.25% | 10.7% | -3.58% | 3.63% | -4.06%
2 | NS(=O)(=O)c1ccc(Nc2cc(-c3ccc(O)c(F)c3)n[nH]2)cc1 | -1.29% | -8.08% | -5.11% | -0.68% | -0.49% | -5.39% | -4.29% |  | -6.22% | 5.83% | 14.1% | -3.61% | -0.97% | -2.91% | 8.63% | -4.17% | 9.61% | 1.11% | 8.58% | 1.23%
3 | CN(C)c1ccc2c(c1)/C(=C/Nc1ccc(S(N)(=O)=O)cc1)C(=O)N2 | 5.77% | 4.11% | 1.83% | 2.11% | 3.08% | 0.32% | 3.44% | 4.88% | 7.65% | 2.36% | 8.18% | 0.6% | 0.4% | 3.54% | 15.3% | 5.56% | 31.6% | 7.1% | 29.6% | 1.99%
4 | C#Cc1cccc(Nc2ncnc3ccc(OCCCCNCCS(C)(=O)=O)cc23)c1 | 19.4% | 4.21% | 0.73% | 1.68% | -1.52% | 6.37% | 29.9% | 24.8% | 63.8% | 2.76% | 3.37% | 2.69% | 6.01% | 0.37% | 0.98% | 1.4% | 2.36% | 5.79% | 3.33% | -4.44%
5 | O=C1NC(=O)C(c2cccc(Cl)c2)=C1Nc1ccc(Cl)c(C(=O)O)c1 | 3.04% | 10.6% | 4.29% | 0.79% | 0.05% | 2.66% | 1.74% | 7.3% | 10% | 3.46% | 2.51% | 2.13% | 2.52% | 3.46% | 16.2% | 8.43% | 20.6% | 6.79% | 24.8% | -1.89%
6 | COc1cc2ncn(-c3cc(OCc4cccs4)c(C(N)=O)s3)c2cc1OC | 20.8% | -3.17% | -3.49% | -2.89% | -2.46% | 5.9% | 12.5% | 1.73% | 6.6% | 5.05% | 12.9% | 1.87% | 1.21% | -3.02% | 7.33% | 1.75% | 15.3% | 1.72% | 12.4% | -0.52%
7 | C[C@@H](Oc1cc(-n2cnc3ccc(OCC4CCN(C)CC4)cc32)sc1C(N)=O)c1ccccc1Cl | 8.25% | 2.8% | 6.12% | 5.24% | 3.86% | 41.4% | 4.61% | 9.63% | 13.1% | 1.28% | 7.17% | 4.96% | 7.97% | 5.32% | 14% | 9.46% | 12.5% | 11.2% | 8.71% | 3.93%
8 | CS(=O)(=O)CCNCc1cc(-c2cc3c(Nc4ccc(OCc5cccc(F)c5)c(Cl)c4)ncnc3s2)cs1 | 7.92% | 0.62% | 4.6% | -0.19% | 2.96% | 3.61% | 60.2% | 22.7% | 76.7% | 2.65% | 7.65% | 4.73% | 5.27% | 5.5% | 3.17% | 7.79% | 8.79% | 6% | 6.34% | 5.68%
9 | NS(=O)(=O)c1ccc(N/N=C2\C(=O)Nc3ccc(-c4cnco4)cc32)cc1 | 7.61% | -2.23% | -3.53% | -2.49% | -0.26% | 4.9% | 13.6% | 5.79% | 14.2% | 1.03% | 0.94% | 0.3% | 0.19% | -2.98% | 2.6% | -0.2% | 15.2% | -0.63% | 10.1% | -3.55%
10 | Fc1ccc(-c2nc3n(c2-c2ccncc2)CCS3)cc1 | 7.66% | 2.13% | -1.28% | -0.26% | -2.49% | 4.16% | 1.23% | 9.02% | 10% | 2.18% | 2.81% | 2.58% | 2.75% | -4.07% | 1.42% | -0.33% | 1.72% | 2.38% | 0.09% | -6.29%
